Our source for the sensor-assay potency score (higher = more potent) values is the OligoGym collection.
Also: reference of the scale not given here.

One assay concerns the target TMEM117. The experiment in a line: pooled miR-30 sensor sort-seq; sequence = guide strand. The conditions noted are these: shRNA.
As to TACATCAACATCTCCCATGAAA, the sensor-assay potency score (higher = more potent) is -1.02. For the sequence TTTCACTGTATATATCTTCTGC, the sensor-assay potency score (higher = more potent) was -0.0324.

For the sequence TATTACTGAATTTTGCATCTGT, the sensor-assay potency score (higher = more potent) worked out at 1.08. Regarding TTAGTGTGATTGGACCTCCATT, the sensor-assay potency score (higher = more potent) is -1.69. For the sequence TTGAACATCAGATACATGGGTC, the sensor-assay potency score (higher = more potent) came to 0.48. For TAGTAGATTCGTTCAACTGTGA, the sensor-assay potency score (higher = more potent) was 0.105. Take ATTTACATCAACATCTCCCATG: the sensor-assay potency score (higher = more potent) is -0.907. Turning to TTGAAGTCAGACCTGATGCAAA, the sensor-assay potency score (higher = more potent) is -0.838. Regarding TATCAGTGACCATCCAAGCTGT, the sensor-assay potency score (higher = more potent) was -0.461. Regarding TTGTCTTGATTCTCCATGCGTG, the sensor-assay potency score (higher = more potent) is -0.601. TTTGTCTTGATTCTCCATGCGT: the sensor-assay potency score (higher = more potent) was -0.0154.

As to TTAATCGGAGCAACTGACCAAA, the sensor-assay potency score (higher = more potent) is -0.0675.

The next assay addresses TMEM130. Described as above. To be noted: shRNA.
In the case of TTGCTGAGTGGCATTCCGCAGG, the sensor-assay potency score (higher = more potent) was -0.984. In the case of TAGTTATGGATTTTTAACCCTT, the sensor-assay potency score (higher = more potent) was -0.844. The sequence TTGGAAGGTCTGAATTAGGGTG came in with a sensor-assay potency score (higher = more potent) of 0.0908.
